Screening results deposited in PubChem BioAssay by Broad Institute.
IDE exosite inh = displaces the probe from the exo-site of human IDE; P14735; purified IDE, FL-6b probe fluorescence polarization; stronger effect = lower value; z-score at 20 µM; 6.3% of 17,000 active;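 active = z-score of -3 or lower, meaning strong loss of probe binding signal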;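 note: His-tagged human IDE residues 42-1019 made in E. coli with 30 nM FL-6b probe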
Target sequence (P14735 42-1019 limits assumed): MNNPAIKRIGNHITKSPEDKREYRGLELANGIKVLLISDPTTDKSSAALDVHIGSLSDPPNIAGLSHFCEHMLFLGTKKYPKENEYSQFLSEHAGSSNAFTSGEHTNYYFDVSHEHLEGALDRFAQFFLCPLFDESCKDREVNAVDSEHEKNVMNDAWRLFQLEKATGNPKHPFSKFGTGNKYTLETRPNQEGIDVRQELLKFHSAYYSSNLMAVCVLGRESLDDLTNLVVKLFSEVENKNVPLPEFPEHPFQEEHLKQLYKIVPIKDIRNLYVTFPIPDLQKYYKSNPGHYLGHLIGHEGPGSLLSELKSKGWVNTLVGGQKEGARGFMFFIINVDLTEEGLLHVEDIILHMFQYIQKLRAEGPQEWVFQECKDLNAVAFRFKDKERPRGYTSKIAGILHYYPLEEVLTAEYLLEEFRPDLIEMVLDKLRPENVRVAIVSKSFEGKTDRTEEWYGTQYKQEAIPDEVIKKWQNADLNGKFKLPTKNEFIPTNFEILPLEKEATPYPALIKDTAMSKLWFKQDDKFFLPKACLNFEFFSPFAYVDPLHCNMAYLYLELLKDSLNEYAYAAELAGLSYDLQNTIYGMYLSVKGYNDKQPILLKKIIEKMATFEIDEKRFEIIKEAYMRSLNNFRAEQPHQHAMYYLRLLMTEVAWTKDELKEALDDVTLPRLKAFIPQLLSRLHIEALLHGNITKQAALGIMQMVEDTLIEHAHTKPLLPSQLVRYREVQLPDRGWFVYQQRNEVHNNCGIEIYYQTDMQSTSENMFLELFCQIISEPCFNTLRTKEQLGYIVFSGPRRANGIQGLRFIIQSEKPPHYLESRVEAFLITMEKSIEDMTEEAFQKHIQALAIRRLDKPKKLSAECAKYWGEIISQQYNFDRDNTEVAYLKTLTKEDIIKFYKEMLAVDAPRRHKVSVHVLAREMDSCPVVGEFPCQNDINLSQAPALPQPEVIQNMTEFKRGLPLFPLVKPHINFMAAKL
* = called active by the depositor; ! = a repeat was not active. Shown is part of a subset that was picked to be rich in hits.

SMILES	IDE exosite inh
CCC(=O)NC[C@H]1[C@@H](c2ccc(-c3ccccc3)cc2)[C@@H](CO)N1C(=O)C1CC1	-0.76
O=C(c1ccc(F)cc1)N1CC(=O)N2[C@@H](CO)[C@@H](c3ccc(-c4ccccc4F)cc3)[C@@H]2C1	-0.78
O=C(c1ccncc1)N1CC(=O)N2[C@H](CO)[C@@H](c3ccc(/C=C/c4ccccc4)cc3)[C@H]2C1	-1.2
O=C(Nc1cccc(F)c1)N1CCCCN2[C@H](CO)[C@@H](c3ccc(C#Cc4ccccc4)cc3)[C@H]2C1	0.57
N#C[C@H]1[C@H](c2ccc(C#Cc3ccccc3F)cc2)[C@@H](CO)N1C(=O)c1cccnc1	-5.5*
Cc1ccccc1S(=O)(=O)N1CC(=O)N2[C@H](CO)[C@@H](c3ccc(C#Cc4ccccc4)cc3)[C@@H]2C1	0.078
Cc1ccc(-c2ccc([C@@H]3[C@@H](CO)N4C(=O)CN(C(=O)Cc5ccccn5)C[C@@H]34)cc2)cc1	-2.6
O=C(CC1CC1)N1CC(=O)N2[C@H](CO)[C@H](c3ccc(C#Cc4ccccc4)cc3)[C@@H]2C1	-10*
Cc1noc(C)c1S(=O)(=O)N(C)C[C@@H]1OCc2ccccc2-c2c(n(C)c3ccccc23)C(=O)N([C@@H](C)CO)C[C@@H]1C	-1.1
COc1cccc(CN2CC3(CCN(C)CC3)c3c([nH]c4cc(OC)ccc34)[C@H]2CO)c1	-1.1
O=C(Cc1ccccc1)N1CC(=O)N2[C@H](C1)[C@@H](c1ccc(-c3cccc(F)c3)cc1)[C@@H]2CO	-3.5*
O=C(Nc1cccc(F)c1)N1CC(=O)N2[C@H](CO)[C@@H](c3ccc(-c4cccc(F)c4)cc3)[C@H]2C1	2.1
O=C(CC1CC1)N1CC(=O)N2[C@H](CO)[C@H](c3ccc(-c4cccnc4)cc3)[C@H]2C1	-0.58
CC[C@@H]1C/C=C\CCNC(=O)C[C@H](c2ccccc2)C(=O)N1	-0.11
Cc1ccccc1-c1ccc([C@H]2[C@@H](CO)N3C(=O)CN(C(=O)Nc4ccc(F)cc4)C[C@@H]23)cc1	-10*
N#C[C@H]1[C@H](c2ccccc2C2=CCCC2)[C@H](CO)N1C(=O)NC1CCCCC1	0.092
COc1cccc(-c2ccccc2[C@@H]2[C@@H](C#N)N(C(=O)Cc3ccccc3)[C@H]2CO)c1	-1.1
COc1ccc(-c2ccc([C@@H]3[C@@H](CO)N4C(=O)CN(C(=O)C5CC5)C[C@@H]34)cc2)cc1	-2.5
COc1ccccc1NC(=O)N1CC(=O)N2[C@H](CO)[C@@H](c3ccc(-c4cccc(C)c4)cc3)[C@H]2C1	-0.51
C/C=C/c1ccc(C2[C@H]3CNC[C@@H]2N3Cc2cc(-c3ccccc3)on2)cc1 (some centres not stated)	0.067
COc1cccc(-c2ccc([C@H]3[C@@H](CO)N4C(=O)CN(C(=O)c5ccncc5)C[C@H]34)cc2)c1	-8*
CCC(=O)N1[C@H](CO)[C@H](c2ccc(-c3ccccc3OC)cc2)[C@H]1CNC(C)=O	-8.2*
CCc1csc(N2[C@@H](C#N)[C@@H](c3ccccc3-c3cccc(F)c3)[C@@H]2CO)n1	1.2
CC(C)NC(=O)Nc1ccc2c(c1)C(=O)N([C@H](C)CO)C[C@H](C)[C@@H](CN(C)C(=O)C1CCCCC1)OCCCC[C@@H](C)O2	0.38
COCC(=O)N1CC2(CN(Cc3ccccc3)C2)c2c(n(C)c3cc(OC)ccc23)[C@@H]1CO	-1.1
SMILES	IDE exosite inh
COCC#Cc1ccc([C@@H]2[C@@H](CO)N3CCCCN(S(=O)(=O)c4ccc(OC)cc4)C[C@H]23)cc1	1.2
CCCN1C[C@H](C)[C@H](OC)CN(C)C(=O)c2cc(NC(=O)C3CCC3)ccc2OC[C@@H]1C	-0.26
COc1ccccc1-c1ccc([C@@H]2[C@@H](CO)N(C(=O)C3CC3)[C@H]2C#N)cc1	-7.8*
COc1ccc(C#Cc2ccc([C@@H]3[C@@H](CO)N4C(=O)CN(C(=O)c5ccccc5)C[C@H]34)cc2)cc1	-0.18
O=C(c1ccc(F)cc1)N1C[C@@H]2N[C@H](C1)C2c1ccc(-c2ccccc2F)cc1 (some centres not stated)	-4.1*!
Cc1ccc(-c2ccccc2[C@H]2[C@@H](C#N)N(S(C)(=O)=O)[C@@H]2CO)cc1	0.064
CCC(=O)NC[C@@H]1[C@H](c2ccc(C3=CCCC3)cc2)[C@H](CO)N1C(=O)C1CC1	4.8
CCS(=O)(=O)N1CC(=O)N2[C@@H](CO)[C@H](c3ccc(C#CC4CCCCC4)cc3)[C@@H]2C1	-1.1
CCCNC(=O)[C@H]1[C@H](CO)[C@H]2Cn3c(cccc3=O)[C@H]2N1Cc1cccc(F)c1	0.25
O=C(Nc1cccc(F)c1)N1C[C@@H]2[C@H](c3ccccc31)[C@@H](CO)N2C(=O)Cc1ccccn1	0.35
CCC(=O)N1CCCCN2[C@H](CO)[C@@H](c3ccc(C#CCOC)cc3)[C@H]2C1	2.8
CC(C)C#Cc1ccc([C@H]2[C@@H](CO)N(C(=O)c3ccccn3)[C@H]2C#N)cc1	3.5
O=S(=O)(Cc1ccccc1)N1CCCCN2[C@@H](CO)[C@H](c3ccc(C#Cc4ccccc4)cc3)[C@@H]2C1	2.5
CCCNC(=O)N1C[C@@H]2[C@H](c3ccccc31)[C@@H](CO)N2C(=O)Nc1ccccc1F	-0.32
O=C(C1CC1)N1CC(=O)N2[C@@H](CO)[C@@H](c3ccc(C#CC4CCCC4)cc3)[C@@H]2C1	2.5
O=C(C1CCCCC1)N1CC(=O)N2[C@H](CO)[C@H](c3ccc(C#Cc4cccc(F)c4)cc3)[C@@H]2C1	0.66
CCS(=O)(=O)N1CC2(C1)[C@H](c1ccccc1)[C@@H](CO)N2Cc1ccc(F)cc1	0.73
CCCC#Cc1ccc([C@@H]2[C@H](CO)N3C(=O)CN(C(=O)c4cccnc4)C[C@@H]23)cc1	0.55
O=C(Nc1ccccc1)N1CCCCN2[C@H](CO)[C@@H](c3ccc(C#Cc4ccccc4)cc3)[C@@H]2C1	-0.7
CC(C)NC(=O)N1[C@@H]2CNC[C@H]1C2c1ccc(-c2ccc(C#N)cc2)cc1 (some centres not stated)	3.9
Cc1cccc(-c2ccc([C@@H]3[C@@H](CO)N4C(=O)CN(C(=O)c5cccnc5)C[C@@H]34)cc2)c1	-13*
O=C(c1ccncc1)N1CC(=O)N2[C@H](CO)[C@H](c3ccc(-c4ccccc4F)cc3)[C@H]2C1	-4.8*
O=C(c1ccccn1)N1CC(=O)N2[C@H](CO)[C@@H](c3ccc(C#CCc4ccccc4)cc3)[C@H]2C1	-1.9
O=C(c1ccc(F)cc1)N1CC(=O)N2[C@H](C1)[C@@H](c1ccc(-c3ccccc3F)cc1)[C@@H]2CO	3.9
COc1ccccc1-c1ccc([C@H]2[C@@H](CO)N3CCCCN(C(=O)c4ccncc4)C[C@@H]23)cc1	-1.1
SMILES	IDE exosite inh
CN(C)CC#Cc1ccc([C@@H]2[C@@H](CO)N3CCCCN(C(=O)CN(C)C)C[C@H]23)cc1	1.4
COc1ccc(C[C@@H]2CCn3nncc3COC[C@H](CC(C)C)NC2=O)cc1	0.22
COc1ccccc1C#Cc1ccc([C@H]2[C@@H](CO)N(C(=O)C3CC3)[C@H]2C#N)cc1	-7.5*
CN(C)C(=O)c1cccc(-c2ccccc2[C@@H]2[C@@H](CO)N(C(=O)C3CCC3)[C@H]2C#N)c1	2.1
Cn1cnc(S(=O)(=O)N2CC[C@@H]3[C@H]2c2cc(C4=CCCCC4)ccc2N[C@@H]3CO)c1	0.28
CCCNC(=O)N(C)C[C@H]1N[C@@H](CO)[C@@H]1c1ccc(C2=CCCCC2)cc1	4
